Anthrax LF prot = anthrax lethal factor protease inhibition; P15917; multiplex microsphere protease cleavage assay, LF; inhibition, % at 10 µM; actives 0.12% (n = 360,000); AID 588501; note: plate controls were buffer without enzyme for full effect and enzyme alone for no effect
Target sequence (P15917 whole entry, looked up): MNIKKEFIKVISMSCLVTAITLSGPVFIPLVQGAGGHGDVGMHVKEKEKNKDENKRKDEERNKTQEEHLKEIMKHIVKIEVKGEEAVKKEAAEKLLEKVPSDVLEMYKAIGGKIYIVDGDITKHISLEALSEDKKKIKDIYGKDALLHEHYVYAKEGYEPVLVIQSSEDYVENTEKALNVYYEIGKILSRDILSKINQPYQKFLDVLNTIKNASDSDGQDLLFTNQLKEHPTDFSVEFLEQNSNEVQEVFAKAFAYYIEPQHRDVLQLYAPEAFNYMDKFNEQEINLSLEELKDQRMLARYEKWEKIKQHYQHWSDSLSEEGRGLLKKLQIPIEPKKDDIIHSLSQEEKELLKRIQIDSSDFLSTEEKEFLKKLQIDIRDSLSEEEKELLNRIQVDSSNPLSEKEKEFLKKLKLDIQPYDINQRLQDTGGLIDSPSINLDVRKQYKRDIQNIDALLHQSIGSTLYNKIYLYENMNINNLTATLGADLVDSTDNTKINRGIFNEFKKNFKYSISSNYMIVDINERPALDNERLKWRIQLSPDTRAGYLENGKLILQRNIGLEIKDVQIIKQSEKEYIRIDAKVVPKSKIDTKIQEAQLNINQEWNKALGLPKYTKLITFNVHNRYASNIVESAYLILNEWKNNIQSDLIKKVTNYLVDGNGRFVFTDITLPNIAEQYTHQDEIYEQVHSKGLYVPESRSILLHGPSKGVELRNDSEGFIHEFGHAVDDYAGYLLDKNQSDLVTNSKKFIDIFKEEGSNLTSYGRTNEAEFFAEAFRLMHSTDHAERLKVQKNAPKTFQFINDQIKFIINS
BoNT A protease = BoNT A light chain protease inhibition; multiplex microsphere protease substrate cleavage, flow cytometry; inhibition, % at 10 µM; actives 0.17% (n = 360,000); AID 588499; note: plate controls were buffer without enzyme for full effect and enzyme alone for no effect
BoNT-F LC inh = BoNT F light chain protease inhibition; Multiplex microsphere protease cleavage assay, flow cytometry; inhibition, % at 10 µM; actives 0.22% (n = 360,000); AID 588497; in the data active = inhibition above about 35%, passing the limit was not always enough; inconclusive = no clear call, values can overlap the other calls; note: plate controls were buffer without enzyme for full effect and enzyme alone for no effect
Autofluor counter = counter-screen for toxin protease inhibitors: compound fluorescence; compound autofluorescence counterscreen, microsphere flow cytometry; hits give high values; fluorescence intensity (test concentration not listed); actives 3.1% (n = 360,000); AID 624483; in the data active = fluorescence intensity above about 16000; inconclusive = no clear call, values can overlap the other calls
Active calls of the source: *; ? = inconclusive. The list is not random: actives were taken first. Their share in the collection is about 3.5%. Cut-off read from the data, not from the text of the source, unless noted: active = inhibition above about 30%; inconclusive = no clear call, values can overlap the other calls; inactive = below that.

SMILES | Anthrax LF prot | BoNT A protease | BoNT-F LC inh | Autofluor counter
CCOC(=O)c1c(C)c(C(=O)NCCCOC(C)C)c(C)n1C | -6 | 2 | 2 | 19718*
O=C(CCCCC(=O)NCCCc1ccccc1)NCCCc1ccccc1 | -5 | -4 | ? | 4073
COC(=O)[C@H](C)N(Cc1ccc(Cl)c(Cl)c1)S(=O)(=O)CCNC1CCCC1 | 0 | 0 | -11 | 3837
Cc1cc(C)nc(NC(=O)c2ccc(Br)cc2)n1 | 2 | -8 | ? | 4483
CC(=O)Nc1ccc(OC(=O)c2cccs2)cc1 | -1 | ? | -5 | 16646*
Cc1ccc(S(=O)(=O)N2CCN(C(=O)CN3CCc4ccccc4C3)CC2)cc1 | 0 | -2 | -5 | 21614*
COCCN(C(=O)c1csnn1)C(C(=O)NC1CCCCC1)c1sccc1C (configuration not stated) | 2 | 0 | -2 | 23376*
COc1ccc(NC(=O)CN(C)C(=O)C(Sc2ccccc2)c2ccccc2)cc1 (configuration not stated) | 6 | 0 | -3 | 4049
CC(=NNC(=S)N1CC2CCC(CC2)C1)c1cccc(C)n1 | 18 | 20 | 45* | 2732
C=CCn1c(SCc2csc(C)n2)nc2sc3c(c2c1=O)CCCCC3 | -6 | 2 | 3 | 21298*
CC(=O)c1cc2c(cc1NS(=O)(=O)c1ccc(C)cc1)OCO2 | -11 | 9 | 5 | 20111*
CC(C)C(=O)Nc1cccc(C(=O)NCCc2ccc(S(N)(=O)=O)cc2)c1 | -1 | ? | 13 | 20300*
COC(=O)C1=C(C)OC(N)=C(C#N)C1c1cc(OC)c(OCC(N)=O)cc1Cl (configuration not stated) | 1 | ? | -4 | 23456*
O=C(Nc1cccc2cccnc12)c1cccnc1 | -1 | 6 | 7 | 18275*
COc1ccc(C(=O)CSc2nnc(CCc3ccccc3)n2-c2ccccc2)cc1 | -1 | -2 | -4 | 24111*
Nc1c2c(=O)[nH]c(O)cc2nn1-c1ccccc1 | -6 | 0 | 4 | 3927
CC(C)c1ccc(-c2nnn(CCC#N)n2)cc1 | 0 | -1 | -5 | 4987
COC(=O)C1CCN(C(=O)/C(C)=C\c2ccccc2)CC1 | 4 | 1 | -20 | 3304
CN(C)/C=N/c1ncc(C(=O)c2ccc(Cl)cc2)s1 | 2 | 1 | 1 | 22056*
Cc1cc(C)n(C(=O)c2c([N+](=O)[O-])c(C)nn2C)n1 | -1 | -4 | -4 | 24146*
CNC(=O)COC(=O)c1cc2c(C)nn(-c3ccc(F)cc3)c2s1 | -1 | -1 | -3 | 16925*
c1ccc(Cc2nn3c(COc4ccccc4)nnc3s2)cc1 | -1 | -3 | -3 | 24302*
Cc1c(Cl)cccc1NC(=S)N(CCN(C)C)C(C)c1ccccn1 (configuration not stated) | -2 | 0 | 0 | 4237
CCOC(=O)c1nc(C)sc1-c1ccnn1S(=O)(=O)c1ccc(C)cc1 | 1 | 3 | ? | 3274
Cc1ccc(C2=NC(C)(C)NC2=O)cc1 | -6 | 0 | -2 | 9406
SMILES | Anthrax LF prot | BoNT A protease | BoNT-F LC inh | Autofluor counter
O=C(CCn1c(=O)c2cccn2c2cccnc21)NCCCN1CCN(c2ccc(F)cc2)CC1 | 1 | 0 | -9 | 4200
O=c1c2cc([N+](=O)[O-])ccc2sn1-c1ccccc1 | 3 | 11 | -2 | 3770
CCCn1nnnc1NCc1ccc(OC)cc1OC | -7 | 0 | 6 | 3552
COc1ccc(NC(=S)NCc2cccs2)cc1 | -6 | 1 | 0 | 4058
CCOc1ccc(C(=O)N2CCCC2)cc1 | -3 | 0 | 1 | 9070
O=C(NCCc1ccc(Cl)cc1)c1cnc2n(c1=O)CCS2 | 0 | 0 | -6 | 6120
CC(C)(C)C(=O)Nc1ccccc1N1CCN(c2ccc(F)cc2)CC1 | 8 | -2 | -20 | 3228
CC1C/C(=N\NC(=S)NCc2ccccc2)CC(C)(C)C1 (configuration not stated) | -4 | ? | -6 | 22911*
Cc1ccc(-c2csc3nnc(SCC(=O)Nc4nsc(-c5ccccc5)n4)n23)cc1 | -1 | ? | 4 | 21990*
CCc1cccc(OCC(=O)N(C)CC(=O)Nc2cccc(F)c2)c1 | -6 | 3 | -3 | 5704
Cc1ccc(CN2CC34C=CC(O3)C(C(=O)NCc3ccc5c(c3)OCO5)C4C2=O)cc1 (configuration not stated) | -3 | 0 | 8 | 9906
COC(=O)c1sc(NC(=O)c2cc3c(s2)CCCC3)nc1C | 0 | -4 | -8 | 25221*
CC(C)C(NC(=O)c1c(F)cccc1F)C(=O)NC1CC(C)(C)NC(C)(C)C1 (configuration not stated) | -3 | -1 | 3 | 5304
Cc1c(C(=O)NC(C)c2ccncc2)oc2ccccc12 (configuration not stated) | -3 | ? | -1 | 21661*
O=C(NC1CCCCC1)NS(=O)(=O)c1ccc2c(c1)CCC2 | 1 | 0 | -2 | 4198

Source: PubChem BioAssay (NMMLSC)
